Screening results from PubChem BioAssay.
Cav3 T inh – Cav3.2 calcium influx blockers – cell-based, Fluo-4 calcium fluorescence, FDSS, MLSMR library, primary screen | Voltage-dependent T-type calcium channel subunit alpha-1H (Homo sapiens), O95180 | AID 449739, 2010 | B-score at 10 µM | 100,000 tested, 4% active | Cav3.2-expressing cells; stronger effect = lower value;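 active = single-dose well whose peak fluorescence ratio is a statistical outlier from its plate by either plate-standardised score or position-corrected B-score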
Ec RNAP inh – E. coli RNAP inhibitors, biochemical; AID 559, 2006; E. coli RNA polymerase, fluorescence transcription assay; 62,000 tested, 0.2% active; inhibition, %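 (tested at 10 µM)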; in the data active = inhibition above about 20%;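 note: 0% = enzyme without compound and 100% = no enzyme blank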
Mac1 fbg enh – enhancers of CD11b/CD18 adhesion to fibrinogen, primary screen, K562 cells, luminescence; Integrin beta-2 (Homo sapiens) + Integrin alpha-M (Homo sapiens), P05107+P11215; ATPlite luminescence; activation, % at 10 µM; 93,000 tested, 0.07% active; AID 1499, 2009;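 active = 10 µM primary screen giving 50% or more activity, confirmed by 40% or more on retest at that dose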
Target sequence (P05107 whole entry, looked up, other chains not shown): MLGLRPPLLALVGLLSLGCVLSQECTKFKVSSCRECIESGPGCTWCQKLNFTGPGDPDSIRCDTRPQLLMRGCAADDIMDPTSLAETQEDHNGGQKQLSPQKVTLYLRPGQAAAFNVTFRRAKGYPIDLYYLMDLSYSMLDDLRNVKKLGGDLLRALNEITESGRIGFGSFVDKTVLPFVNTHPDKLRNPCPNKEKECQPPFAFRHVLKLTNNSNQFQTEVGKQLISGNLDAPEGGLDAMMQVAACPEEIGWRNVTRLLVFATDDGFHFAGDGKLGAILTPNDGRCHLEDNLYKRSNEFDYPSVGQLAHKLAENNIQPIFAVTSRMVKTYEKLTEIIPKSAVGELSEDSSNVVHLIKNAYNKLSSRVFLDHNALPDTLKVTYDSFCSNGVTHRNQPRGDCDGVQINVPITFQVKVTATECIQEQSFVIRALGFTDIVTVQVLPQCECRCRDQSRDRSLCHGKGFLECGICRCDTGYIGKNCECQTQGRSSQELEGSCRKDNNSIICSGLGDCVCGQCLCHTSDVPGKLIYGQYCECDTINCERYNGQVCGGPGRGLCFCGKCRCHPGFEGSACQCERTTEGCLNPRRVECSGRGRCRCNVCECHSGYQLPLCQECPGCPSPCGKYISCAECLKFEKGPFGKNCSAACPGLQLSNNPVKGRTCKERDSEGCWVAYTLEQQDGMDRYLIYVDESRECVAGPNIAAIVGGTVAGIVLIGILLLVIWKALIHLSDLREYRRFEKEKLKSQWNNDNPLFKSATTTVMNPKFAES
PTK2B oligo ant – antagonists of Pyk2 self-association, primary screen, Q293 cells, FERM NanoBiT luminescence, HTS; Protein-tyrosine kinase 2-beta (Homo sapiens), Q14289; z-score (the deposit names both 25 µM and 10 µM); AID 1347419, 2020; stronger effect = lower value; 99,000 tested, 0.83% active;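 active = Z-score of -3 or lower, scaled per plate to the spread of control and sample wells; inactive = z-score above -3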;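 note: negative z-score means lost luminescence so less FERM oligomerization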
Mac1 fbg inh – inhibitors of CD11b/CD18 adhesion to fibrinogen, primary screen, K562 cells, luminescence. Integrin beta-2 (Homo sapiens) + Integrin alpha-M (Homo sapiens), P05107+P11215. ATPlite luminescence; Mn2+ added to activate the integrin. inhibition, % at 10 µM. 93,000 tested, 0.54% active. AID 1497, 2009;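 active = primary inhibition of 50% or more at 10 µM, then 40% or more on retest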
Active calls of the source: *; x = not tested or not shown. In the library only some 4.2% were active in any assay of this set; here they are far more common.

SMILES	Cav3 T inh	Ec RNAP inh	Mac1 fbg enh	PTK2B oligo ant	Mac1 fbg inh
COc1ccc(S(=O)(=O)NCCSCc2ccccc2C)cc1Br	-4.9*	x	0	-1.6	-3
CC1(C)CC(=O)C2=C(C1)N(c1ccccc1)C(=O)C2(O)C(F)(F)F (configuration not stated)	x	x	x	0.34	x
CCOC(=O)CCCCCNC(=O)c1ccc(F)cc1F	1.1	x	x	x	x
Cc1cccc(NC(=S)NC(NC(=O)c2ccco2)C(Cl)(Cl)Cl)c1 (configuration not stated)	-6.1*	x	2	-1.4	-12
CN1CCN(C(=O)C(C(=O)c2ccc(F)cc2)n2ccccc2=O)CC1 (configuration not stated)	-0.44	x	x	0.71	x
CCOC(=O)CSc1ncc(OC)c(Sc2ccc(Cl)cc2)n1	-11*	x	x	0.55	x
CC(C)C(=O)NCCc1nc(-c2ccc(Cl)cc2)no1	-0.034	x	x	x	x
CCOC(=O)c1sc(=S)n(Cc2ccccc2)c1N	-6.7*	6	-1	-1.5	14
COc1cccc(N(C(=O)Cn2nnc(-c3ccc(C)cc3)n2)C(C(=O)NC(C)(C)C)c2c[nH]c3ccccc23)c1 (configuration not stated)	-5.6*	x	x	0.34	x
CS(=O)(=O)N1CCN(C(=O)NC23CC4CC(CC(C4)C2)C3)CC1	0.46	10	3	1.8	-23
CC(=O)c1cccc(NC(=O)Cc2ccc3c(c2)CCCC3)c1	-0.84	x	x	-0.7	x
CN(C)c1ccc(NC(=O)CN2CCN(S(=O)(=O)c3cc(Cl)ccc3Cl)CC2)cc1	-4.1*	-7	1	-0.41	8
O=C(Nc1ccc(C(=O)N2CCCC2)cc1)Nc1ccc(Cl)cc1Cl	x	x	3	x	-3
O=C(COc1nc2ccccc2nc1N1CCOCC1)Nc1cccc(S(=O)(=O)N2CCCCC2)c1	x	x	8	x	1
O=C(Nc1cccc(Cl)c1)N1CCN(c2ncccn2)CC1	-2.8	-4	3	0.03	-31
COc1ccc(C2C(C(C)=O)=C(O)C(=O)N2CCc2ccccc2)c(OC)c1 (configuration not stated)	0.057	0	1	0.91	-4
O=C(NNC(=S)Nc1cccc2ccccc12)c1cccc(Br)c1	-3.5	x	-6	0.28	89*
CCn1c(SCC(=O)Nc2nc3c(s2)CCCC3)nnc1-c1ccccc1	-1.5	3	-2	-2.1	0
COc1ccc(N(CC(=O)Nc2ccc(C)c(C)c2)S(=O)(=O)c2c(C)n[nH]c2C)cc1	x	5	6	-3.3*	-8
COC(=O)c1ccccc1NC1CC(=O)N(c2c(C)cccc2C)C1=O (configuration not stated)	-2.2	x	3	0.4	16
Cc1c(Cl)c([N+](=O)[O-])nn1CC(=O)NC12CC3CC(CC(C3)C1)C2	-3.8*	x	-1	-0.41	-2
CC(C)CCN1C(=O)c2ccc(-c3nc4ccccc4c(=O)o3)cc2C1=O	-0.38	x	x	-3.3*	x
Cc1ccccc1OCCSCc1nc2ccccc2[nH]1	x	x	-2	x	54
COc1cccc(NC(=O)C(NCC2CCCCC2)c2ccccc2)c1 (configuration not stated)	0.39	x	-2	0.04	-17
COc1cccc(C(=O)/C=C/Nc2cccc(O)c2)c1	-2.1	x	-7	-0.76	91*
SMILES	Cav3 T inh	Ec RNAP inh	Mac1 fbg enh	PTK2B oligo ant	Mac1 fbg inh
CCN(CC)c1ccc(/C=C/c2nc3ccccc3s2)cc1	-3.9*	x	x	x	x
COC(=O)CSc1nnc2n(C3CCCCC3)c(=O)c3c4c(sc3n12)CCCC4	-3.9*	-5	x	-1.4	x
CCOC(=O)Cc1csc(NC(=O)COc2ccccc2OCC)n1	-0.62	x	x	0.08	x
Fc1ccc(CSc2nc3ccccc3[nH]2)c2ccccc12	x	x	-8	-1.1	77*
Cc1cccc(N2CCN(C3=NC(=O)C(Cc4ccccc4)S3)CC2)c1 (configuration not stated)	x	x	-3	x	-10
O=C(c1cnn2c1NC(c1ccco1)CC2C(F)(F)F)N1CCN(c2cccc(Cl)c2)CC1 (configuration not stated)	-4.2*	8	-2	0.03	-13
CC[C@@H](C)C(NC(=O)OC(C)(C)C)c1cn([C@@H](Cc2ccc(O)cc2)C(=O)N2CCN(C(=O)OC(C)(C)C)CC2)nn1 (some centres not stated)	-0.64	x	x	x	x
CCCNC(=O)N1CCC(C(=O)c2cccc(F)c2)CC1	1	x	-3	0.23	-18
Cc1cc(Cl)ccc1NC(=S)NCc1ccc(Cl)cc1	0.1	x	4	-1.3	-26
Cc1cc2nc(C3CCN(CC4COc5ccccc5O4)CC3)[nH]c2cc1C (configuration not stated)	-6.3*	-5	-2	-0.43	-5
O=C(Nc1ccccc1)N1CCCC(c2nc(-c3ccc(F)cc3)no2)C1 (configuration not stated)	-5.4*	x	6	2.5	4
COc1cccc(N2CCN(c3ncnc4c3[nH]c3ccc(F)cc34)CC2C)c1 (configuration not stated)	-6.1*	1	x	-1.8	x
CCOC(=O)c1nn(-c2ccc(F)cc2)c(-c2ccccc2)c1C(=O)c1ccccc1	-0.43	x	x	-3.1*	x
Cc1ccc(C(=O)NCCn2cc(SCC(=O)Nc3cc(C)on3)c3ccccc32)cc1	-4*	3	0	x	-9
O=C(Nc1ccc2c(c1)OCO2)C(c1ccc(Cl)cc1)N1CCC2(CC1)OCCO2 (configuration not stated)	-6.7*	4	-5	-1.3	-4
CN(CC(=O)Nc1ccncc1)S(=O)(=O)c1ccc(Br)cc1	0.37	x	-3	-0.14	-4
Nc1c(C(=O)C2CC2)sc2nc(-c3cccs3)cc(C(F)(F)F)c12	-7.9*	x	7	0.63	-2
COC(=O)C1N[C@@H]([C@@H](NC(=O)COc2ccccc2)C(=O)Nc2ccc(OC)cc2)SC1(C)C (some centres not stated)	-0.86	x	x	x	x
CC(Sc1nnc(-c2cccs2)n1Cc1ccccc1)C(=O)NCc1ccc2c(c1)OCO2 (configuration not stated)	-4.4*	x	-1	-0.59	-4
COc1cc(CNCc2ccccn2)ccc1OCc1cccc(Cl)c1	-0.56	x	x	-0.11	x
COc1ccccc1NC(=O)CN(Cc1ccco1)C(=O)c1ccc(-n2nc(C)cc2C)cc1	-0.025	x	-3	-0.02	1
N#Cc1ccc(C(=O)Nc2cc(S(=O)(=O)N3CCCC3)ccc2OCC(F)(F)F)cc1	x	x	x	0.89	x
CCOC(=O)C(Sc1ncnc2c1sc1nc(N3CCOCC3)c3c(c12)CCCC3)c1ccccc1 (configuration not stated)	-1.2	x	x	x	x
COc1ccc(NS(=O)(=O)c2ccc3c(c2)n(C)c(=O)n3C)cc1	-3.8*	x	-4	0.51	-12
Cc1cc(C)nc(SCc2nnc(SCC(=O)Nc3nc(-c4ccccc4)cs3)n2-c2ccccc2)n1	-8.4*	x	6	-0.25	8
CC1CCN(C(=O)COC(=O)[C@H](C)NS(=O)(=O)/C=C/c2ccccc2)CC1	-5.9*	x	0	0.83	-2
CCOc1ccc(S(=O)(=O)NCc2ccncc2)cc1	-0.03	x	-7	0.36	98*
CC(C)C(=O)NCCSc1c[nH]c2ccccc12	2.8	x	0	x	4
